From PubChem
LYPLA2 counter – LYPLA2 inhibitors, primary screen, counter-screen for PME1 inhibitor project, biochemical, fluorescence polarization, FP-Rh probe ABPP. Acyl-protein thioesterase 2 (Homo sapiens), O95372. recombinant LYPLA2. inhibition, % at 5.9 µM. hit rate 0.38% among 320,000;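 active means inhibition above the screen-wide mean plus 3 SD, limit set per campaign, cut at about 26% in these data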;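 further: 0% = LYPLA2 with DMSO and 100% = wells lacking LYPLA2 enzyme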
Target sequence (O95372 whole entry, looked up): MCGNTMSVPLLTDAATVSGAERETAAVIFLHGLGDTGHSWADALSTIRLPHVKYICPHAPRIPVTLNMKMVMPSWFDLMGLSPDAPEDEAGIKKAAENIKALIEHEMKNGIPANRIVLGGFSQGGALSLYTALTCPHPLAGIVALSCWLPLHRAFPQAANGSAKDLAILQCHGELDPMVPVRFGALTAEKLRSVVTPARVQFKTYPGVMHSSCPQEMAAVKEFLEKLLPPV
GSTO1 inh – inhibitors of recombinant GSTO1, primary screen, counter-screen for RBBP9 inhibitor project, biochemical, fluorescence polarization | hit rate 1.1% among 300,000 | activity-based probe fluorescence polarization | inhibition, % at 5.96 µM | Glutathione S-transferase omega-1 (Homo sapiens), P78417 | AID 1974, 2009;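 active means inhibition above the campaign mean inhibition plus 3 SD, cut at about 35% in these data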;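 further: 0% = GSTO1-1 with DMSO and 100% = wells lacking GSTO1-1 enzyme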
Target sequence (P78417 whole entry, looked up): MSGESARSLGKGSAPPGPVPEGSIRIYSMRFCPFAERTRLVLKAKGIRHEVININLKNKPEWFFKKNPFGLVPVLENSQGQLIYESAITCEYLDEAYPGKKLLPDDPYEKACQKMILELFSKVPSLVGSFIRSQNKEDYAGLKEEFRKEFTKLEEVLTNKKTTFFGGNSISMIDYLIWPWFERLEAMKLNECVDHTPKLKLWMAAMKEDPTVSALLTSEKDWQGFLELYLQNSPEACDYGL
LYPLA1 inh – LYPLA1 inhibitors, primary screen, counter-screen for PME1 inhibitor project, biochemical, fluorescence polarization, FP-Rh probe ABPP; inhibition, % at 5.9 µM; recombinant LYPLA1; hit rate 0.16% among 320,000; AID 2174, 2009;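 active means inhibition above the mean of all tested compounds plus 3 SD, set per campaign, cut at about 14% in these data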;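 further: inhibitors block serine hydrolase probe labeling of LYPLA1 so polarization falls; 0% = enzyme with DMSO and 100% = wells lacking LYPLA1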
Target sequence (O75608 whole entry, looked up): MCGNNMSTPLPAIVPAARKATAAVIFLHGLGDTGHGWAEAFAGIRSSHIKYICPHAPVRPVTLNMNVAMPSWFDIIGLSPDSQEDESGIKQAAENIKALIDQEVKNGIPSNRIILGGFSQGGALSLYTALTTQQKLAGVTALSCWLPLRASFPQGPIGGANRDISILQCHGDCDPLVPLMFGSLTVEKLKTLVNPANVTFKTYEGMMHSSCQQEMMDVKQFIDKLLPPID
Fam108B counter – mouse Fam108B serine hydrolase inhibitors, primary screen, counter-screen for RBBP9 inhibitor project, biochemical, fluorescence polarization. hit rate 0.33% among 300,000. recombinant Fam108B, FP-Rh probe fluorescence polarization. inhibition, % at 9.51 µM. AID 1947, 2009;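 active means inhibition above the screen mean inhibition plus 3 SD, computed separately per campaign, cut at about 18% in these data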;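 further: inhibitors lower polarization as less probe binds the enzyme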
PME-1 primary – PME-1 inhibitors via competitive probe labeling, primary screen, biochemical, fluorescence polarization, FP-Rh probe, HTS. Protein phosphatase methylesterase 1 (Homo sapiens), Q9Y570. recombinant PME-1. inhibition, % at 5.9 µM. hit rate 0.53% among 320,000;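 active means inhibition above the campaign mean of all compounds plus 3 SD, cut at about 26% in these data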;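 further: competitive labeling of PME-1 active site by serine hydrolase directed probe; 0% = PME-1 with DMSO and 100% = wells lacking PME-1 enzyme; inhibitors block probe labeling so polarization falls and inhibition rises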
PAD4 inh – human PAD4 inhibitors, primary screen, biochemical, fluorescence polarization, 1536-well format. recombinant PAD4, RCA probe fluorescence polarization. inhibition, % at 6.36 µM. hit rate 0.41% among 330,000;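 active means percent inhibition above a cutoff equal to the mean of all tested compounds plus 3 SD, cut at about 15% in these data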;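 further: 0% = PAD4 with RCA probe and DMSO and 100% = probe without PAD4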
PAD4 confirm – human PAD4 inhibitors, confirmation, biochemical, fluorescence polarization; shares compounds with PAD4 inh; recombinant PAD4, RCA probe fluorescence polarization; inhibition, % at 6.36 µM; hit rate 28% among 1,200;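 active means mean inhibition across replicates above the hit cutoff set by the earlier primary screen, cut at about 15% in these data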;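 further: inhibitors block active-site labeling by the probe so polarization falls; 0% = PAD4 with probe and DMSO and 100% = probe without PAD4 enzyme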
* marks the source's active call; other numbers are inactive results; . = not tested or not shown; + = active, no number. The list is not random: actives were taken first. Their share in the collection is about 1.8%.

SMILES | LYPLA2 counter | GSTO1 inh | LYPLA1 inh | Fam108B counter | PME-1 primary | PAD4 inh | PAD4 confirm
O=C(O)c1ccc(S(=O)(=O)c2ccc3c(c2)C(=O)N(c2ccc(O)cc2)C3=O)cc1 | 4.5 | 14.9 | 1.1 | -3.3 | 0.4 | 62.2* | 3.8
Cc1c(NC(=O)CSc2nccn2C)c(=O)n(-c2ccccc2)n1C | -4.5 | 9.0 | -1.1 | -1.5 | -1.7 | + | -5.9
Clc1ccc(-n2nnnc2Sc2ncnc3sccc23)cc1 | 0.5 | -17.5 | -1.5 | -9.1 | -6.8 | 20.6* | 21.0*
COc1ccc2c(C)cc3n[nH]c(=S)n3c2c1 | 0.9 | 2.9 | -0.2 | 0.3 | -4.1 | 22.2* | 15.7*
C(=Nc1ccc(N2CCOCC2)cc1)c1c[nH]c2ccccc12 | 4.5 | 16.0 | 1.4 | 3.4 | 3.8 | 17.4* | -4.0
N#C/C(=C\c1cccnc1)C(=O)Nc1ccccc1 | -1.4 | -1.1 | 0.8 | -4.2 | -5.0 | 1.3 | .
COc1ccccc1N1CCN(C(=O)c2coc(=O)c(Br)c2)CC1 | -4.5 | -2.3 | -0.3 | -0.1 | -1.8 | 34.3* | -0.6
CCOC(=O)c1c(C)sc2c1N(C(=O)CCl)c1cc(Cl)ccc1S2 | 9.0 | -5.8 | -1.1 | 0.2 | 0.8 | 19.0* | 42.8*
Cc1cccc(NC(=S)Nc2ccc(N3CCOCC3)cc2)c1C | -7.6 | 5.6 | 1.1 | 0.3 | 0.1 | 23.1* | 3.4
CCOc1ccc2ccccc2c1/C=N/NC(=O)CNC(=O)c1ccccc1O | -13.7 | 5.0 | -11.8 | -9.2 | -3.9 | -0.7 | .
CCCCc1cc(=O)oc2cc(O)ccc12 | -2.5 | -2.3 | 2.4 | -0.8 | 1.8 | 24.4* | 4.4
COC(=O)c1cc(O)cc(OC)c1C(=O)c1c(O)cc(C)cc1O | 9.5 | -0.5 | -0.9 | 3.0 | 0.8 | -1.4 | .
O=C(Nc1ccccc1)c1nn(-c2ccccc2)c(=O)cc1C(F)(F)F | 4.7 | 9.1 | -1.2 | 5.1 | -0.7 | -3.6 | .
O=C(NC1CCCCC1)c1ccc(CS(=O)Cc2ccc(Cl)cc2)o1 (stereo not given) | 2.6 | 1.2 | 0.9 | -3.0 | 2.7 | -1.9 | .
COc1cc(Cl)c(NC2=CC(=O)C(=O)c3ccccc32)c(OC)c1 | 21.9 | . | 6.5 | . | 17.2 | 41.0* | 51.6*
CC1(C)Cc2c(c(-c3ccco3)[nH]c(=O)c2C#N)CS1 | 6.6 | 17.9 | 2.2 | 2.5 | -0.2 | 26.2* | 4.7
O=c1[nH]c(N2CCOCC2)cc2ccccc12 | 2.5 | 25.4 | -1.8 | 1.6 | 3.2 | 19.6* | -7.3
COCCCNc1nc2ccccc2[nH]c1=O | -6.8 | -2.2 | -3.3 | 1.1 | -2.2 | -4.0 | .
O=C(COC(=O)c1ccc(Br)cc1)NC(=O)NCc1ccccc1 | -5.9 | . | 1.4 | . | 1.9 | -1.3 | .
COC(=O)c1ccccc1-c1ccc(C(c2c(C)[nH][nH]c2=O)c2c(C)[nH][nH]c2=O)o1 | 1.6 | 65.3* | -0.4 | 3.5 | -2.9 | 54.0* | 13.3
CC(=O)NCC(=O)OCC(=O)c1ccc2ccccc2c1 | -1.2 | 1.3 | -4.3 | 2.6 | 4.6 | -2.7 | .
O=C(CNC(=O)c1ccc(Cl)cc1)c1ccccc1 | 1.0 | -10.8 | 1.0 | -2.2 | -2.7 | 0.2 | .
CCOC(=O)c1c(C)c(C(=O)NCC2CCCO2)c(C)n1C (stereo not given) | -1.6 | 0.8 | -2.8 | 0.7 | -2.6 | -2.6 | .
O=C(CC1Nc2cccc3cccc(c23)NC1=O)Nc1ccc(F)cc1 (stereo not given) | -0.8 | 26.3 | -3.3 | 0.9 | 18.1 | 58.9* | 2.9
c1ccc(Nc2cccc3c(Nc4ccccc4)cccc23)cc1 | -0.2 | -5.3 | -1.9 | 9.2 | 5.8 | -2.4 | .
SMILES | LYPLA2 counter | GSTO1 inh | LYPLA1 inh | Fam108B counter | PME-1 primary | PAD4 inh | PAD4 confirm
COc1ccc(OC)c(S(=O)(=O)N(C(C)=O)c2ccc3oc(=O)sc3c2)c1 | -1.9 | 23.5 | 0.9 | -0.7 | -3.0 | 25.1* | 15.5*
COc1ccc(-c2csc3nc(-c4ccc(C)cc4)oc(=O)c23)cc1OC | 2.9 | -3.0 | -3.8 | -0.8 | 10.1 | -2.8 | .
Cc1nn2c(nc1=O)SCC(c1ccccc1)=N2 | -4.3 | 8.8 | 3.1 | -5.3 | -4.3 | 18.2* | -6.5
Cc1c(F)cccc1NS(=O)(=O)c1ccc2c(c1)NC(=O)CO2 | -5.5 | 32.8 | -0.6 | -2.5 | -6.2 | -9.8 | .
CCc1ccc(S(=O)(=O)Nc2cc(SCC(=O)O)c(O)c3ccccc23)cc1 | 6.3 | 84.3* | 4.0 | 8.1 | 12.2 | 25.9* | -3.9
O=C(NCCN1CCOCC1)c1cc2cc([N+](=O)[O-])ccc2s1 | 2.9 | -1.7 | -1.6 | 3.2 | 1.0 | 0.5 | .
COc1cccc(/C=N/Nc2ncnc(Cl)c2N)c1O | -2.4 | 5.5 | -2.7 | 7.1 | 1.5 | -0.8 | .
O=C(CCCn1c(=O)[nH]c2cc(Cl)ccc2c1=O)NCCCN1CCN(c2ccc(F)cc2)CC1 | 5.3 | 10.1 | -0.5 | -0.5 | 3.0 | -0.1 | .
CC(=O)c1c(C)oc2ccc(N(C(C)=O)S(=O)(=O)c3cccc([N+](=O)[O-])c3)cc12 | -7.0 | -1.0 | 1.6 | 0.1 | 2.6 | 1.1 | .
COC(=O)c1cccc(-n2sc3ccccc3c2=O)c1 | 6.0 | . | 0.9 | . | -1.9 | 55.3* | 46.5*
CCCCCCCn1c(C)nnc1-c1cnn(C)c1N | -0.9 | -2.1 | 0.9 | 0.3 | -8.2 | 2.4 | .
COC(=O)C(F)(Sc1c(C)n(C)n(-c2ccccc2)c1=O)C(F)(F)F (stereo not given) | -1.8 | 2.0 | 1.6 | -0.2 | 0.5 | 47.6* | 34.2*
CN(CC(=O)Nc1ccc(F)c(F)c1F)C(=O)/C=C/c1ccco1 | . | . | . | . | . | 1.2 | .
Oc1ccccc1CNc1cccc2cccnc12 | 11.5 | 32.8 | -1.4 | 8.2 | 3.2 | 34.8* | -3.6
O=C(c1ccncc1)N1N=C(C2CC2)CC1(O)C(F)(F)F (stereo not given) | 8.4 | 7.1 | 5.0 | 5.5 | 10.1 | 24.3* | 4.1
